The results in this text go back to PubChem BioAssay AID493114 (The Scripps Research Institute Molecular Screening Center, 2011).

Structures are written as SMILES. This is one part of the list. Values without a mark were called inactive.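 How the source made its calls: active means mean percent activation across triplicates above a set limit taken from the earlier primary procaspase-3 screen; inactive means the rest.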

The target in the assay is Caspase-3 (Homo sapiens) (UniProt P42574). Briefly: procaspase-3 activators, counter-screen for dual procaspase-3/7 activator project, biochemical, absorbance, PC-3 D3A mutant, human (AID 493114).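 Further: 0% = DMSO wells and 100% = DMSO wells with 5 µM added PC-3 D3A.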 The conditions noted are these: recombinant PC-3 D3A, Ac-DEVD-pNA absorbance 405 nm; at 8.5 µM; active compounds read high; 100% = enzyme control; aspartates 9, 28, 175 changed to alanine. (A counterscreen serves to expose hits that act by an unwanted route or on another target.)
Chain of Caspase-3 (Homo sapiens) (P42574 whole entry D9A/D28A/D175A): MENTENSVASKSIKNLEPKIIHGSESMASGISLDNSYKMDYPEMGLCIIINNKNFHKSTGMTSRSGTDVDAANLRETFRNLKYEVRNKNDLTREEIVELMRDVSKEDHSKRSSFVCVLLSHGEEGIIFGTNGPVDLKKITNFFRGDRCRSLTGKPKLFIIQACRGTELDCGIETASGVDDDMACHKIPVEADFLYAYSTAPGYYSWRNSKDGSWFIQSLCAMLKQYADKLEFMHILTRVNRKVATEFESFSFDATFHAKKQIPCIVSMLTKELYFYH
As to `Fc1ccc(N2N=C(c3cccs3)CC2c2ccco2)c(F)c1` (stereo not given), the activation is -29.1%. In the case of `CCOC(=O)C1(CCOC)CCN(Cc2cc3ccccc3s2)CC1` it was 2.49%; in that of `COc1ccccc1N=Cc1c(O)c2ccccc2oc1=O`, -28.6%.

For `COc1ccc(-c2onc3ccc(C(C)=O)cc23)cc1`, the activation was -28%. Consider `COc1ccc(Nc2ncc(C(=O)N3CCN(c4ccccc4OC)CC3)c3ccccc23)cc1`, for which the activation is 0.74%. The value for `CC(=O)Oc1ccc2c(C)c(CC(C)O)c(=O)oc2c1` (stereo not given) was -29.8%; that for `Nc1cccc2c1C(=O)N(Cc1nnc(-c3ccccc3Br)o1)C2=O` was -28.5%.

Regarding `CNS(=O)(=O)c1cccc(C(=O)NC2CCCc3ccccc32)c1` (stereo not given), the activation is 2.51%.

In the case of `CCCCOC(=O)Cn1c(=O)n(CC(=O)OCCCC)c2cc(C)ccc21`, the activation was 2.96%. `COc1ccc(/C=N/Nc2nc3ccccc3c(=O)[nH]2)cc1`: the activation is 0.42%.

On to `CC1(C)Cc2c(C#N)c(SCc3nc4ccccc4[nH]3)nc(N3CCOCC3)c2CO1`, for which the activation was -28.2%. On to `CCN(CC)c1ccc2oc(=O)c(C)nc2c1`, for which the activation is -12.2%. Take `COc1ccc2sc(-c3ccc(S(C)(=O)=O)cc3)c(C#Cc3cncn3C)c2c1`: the activation is -29.9%. As to `COc1ccc(Nc2ncnc3sc(-c4ccccc4)cc23)c(OC)c1`, the activation was -22.7%. As for `O=C1OCCN1C(=O)[C@H]1[C@H](c2ccc(F)cc2)C(c2ccccc2)=NN1c1ccc(Br)cc1`, the activation is -28.8%.
